Data reported in the supplement of paper PMC11732987, “Enantioselective OTUD7B fragment discovery through chemoproteomics screening and high-throughput optimisation” (Communications Chemistry, 2025).

How the values were obtained:
Test in all cases: log2 ratio of Biotin-Ahx-Ub-VS probe labelling (fragment/DMSO); higher = less target engagement (more negative = stronger competition), active = hit call of the paper (q ≤ 0.05, log2 ratio ≤ -1)
Conditions in all cases: compound concentration: 200 uM; treatment time: 3 h
USP42 = molecular target: T1, USP42 (UniProt Q9H9J4)
T1 sequence (whole entry): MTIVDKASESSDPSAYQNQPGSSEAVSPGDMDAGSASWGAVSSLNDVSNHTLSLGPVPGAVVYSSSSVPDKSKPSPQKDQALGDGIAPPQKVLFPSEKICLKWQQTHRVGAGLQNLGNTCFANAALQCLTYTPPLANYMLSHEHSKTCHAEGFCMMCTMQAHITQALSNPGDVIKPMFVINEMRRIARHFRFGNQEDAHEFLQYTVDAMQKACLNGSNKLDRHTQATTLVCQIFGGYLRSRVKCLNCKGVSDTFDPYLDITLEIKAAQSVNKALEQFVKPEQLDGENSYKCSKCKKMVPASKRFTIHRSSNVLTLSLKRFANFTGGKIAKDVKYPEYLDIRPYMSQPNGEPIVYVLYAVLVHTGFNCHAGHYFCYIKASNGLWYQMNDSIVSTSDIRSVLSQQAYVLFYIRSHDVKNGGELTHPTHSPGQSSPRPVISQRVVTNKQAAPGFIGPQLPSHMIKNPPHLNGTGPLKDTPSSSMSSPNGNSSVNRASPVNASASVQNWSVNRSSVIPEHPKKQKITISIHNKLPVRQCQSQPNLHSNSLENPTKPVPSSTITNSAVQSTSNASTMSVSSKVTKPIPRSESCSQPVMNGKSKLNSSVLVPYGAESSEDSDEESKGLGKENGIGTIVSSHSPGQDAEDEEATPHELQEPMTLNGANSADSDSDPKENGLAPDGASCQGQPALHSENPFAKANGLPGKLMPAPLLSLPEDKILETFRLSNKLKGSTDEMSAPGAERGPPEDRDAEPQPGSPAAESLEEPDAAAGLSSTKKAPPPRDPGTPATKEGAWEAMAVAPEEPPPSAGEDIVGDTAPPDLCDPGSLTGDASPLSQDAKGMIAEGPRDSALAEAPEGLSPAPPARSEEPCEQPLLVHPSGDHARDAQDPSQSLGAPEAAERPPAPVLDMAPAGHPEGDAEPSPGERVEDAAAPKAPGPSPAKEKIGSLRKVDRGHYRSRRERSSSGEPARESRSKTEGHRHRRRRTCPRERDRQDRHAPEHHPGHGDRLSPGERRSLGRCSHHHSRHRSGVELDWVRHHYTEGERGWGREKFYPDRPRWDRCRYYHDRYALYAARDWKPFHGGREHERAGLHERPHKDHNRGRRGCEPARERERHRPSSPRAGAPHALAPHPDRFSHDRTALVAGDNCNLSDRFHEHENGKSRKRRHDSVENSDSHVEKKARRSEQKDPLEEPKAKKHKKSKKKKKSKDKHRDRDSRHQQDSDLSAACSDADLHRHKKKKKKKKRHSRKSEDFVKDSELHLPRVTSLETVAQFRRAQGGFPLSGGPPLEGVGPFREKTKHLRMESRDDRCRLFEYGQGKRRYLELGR
Outline: (§1)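 HEK293T lysate (495 µg per sample, in Tris/CHAPS/IGEPAL buffer with protease inhibitors) was exposed in triplicate for 3 h to fragment at 200 µM or to vehicle, then to Biotin-Ahx-Ub-VS at 0.5 µM final for 1 h. Labelled DUBs were enriched on NeutrAvidin, digested with LysC and trypsin, and analysed by diaPASEF LC-MS/MS. Spectronaut label-free quantities were normalised to the global median, and values are average log2 ratios of fragment over vehicle from an unpaired t-test. Only proteins with ≥2 unique peptides were used.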

USP46 = USP46 (UniProt P62068)
Sequence of USP46 (P62068 whole entry): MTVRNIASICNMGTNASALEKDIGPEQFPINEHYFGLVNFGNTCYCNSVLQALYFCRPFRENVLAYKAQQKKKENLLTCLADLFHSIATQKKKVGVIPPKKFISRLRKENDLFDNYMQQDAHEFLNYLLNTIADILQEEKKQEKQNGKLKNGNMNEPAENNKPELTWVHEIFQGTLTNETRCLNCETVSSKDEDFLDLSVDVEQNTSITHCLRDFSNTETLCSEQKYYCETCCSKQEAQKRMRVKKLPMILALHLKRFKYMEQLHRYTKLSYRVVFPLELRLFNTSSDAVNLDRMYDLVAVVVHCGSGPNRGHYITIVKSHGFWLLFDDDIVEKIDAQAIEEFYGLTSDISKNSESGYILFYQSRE
Outline: as §1

USP47 = molecular target: T2, USP47 (UniProt Q96K76)
T2 sequence (whole entry): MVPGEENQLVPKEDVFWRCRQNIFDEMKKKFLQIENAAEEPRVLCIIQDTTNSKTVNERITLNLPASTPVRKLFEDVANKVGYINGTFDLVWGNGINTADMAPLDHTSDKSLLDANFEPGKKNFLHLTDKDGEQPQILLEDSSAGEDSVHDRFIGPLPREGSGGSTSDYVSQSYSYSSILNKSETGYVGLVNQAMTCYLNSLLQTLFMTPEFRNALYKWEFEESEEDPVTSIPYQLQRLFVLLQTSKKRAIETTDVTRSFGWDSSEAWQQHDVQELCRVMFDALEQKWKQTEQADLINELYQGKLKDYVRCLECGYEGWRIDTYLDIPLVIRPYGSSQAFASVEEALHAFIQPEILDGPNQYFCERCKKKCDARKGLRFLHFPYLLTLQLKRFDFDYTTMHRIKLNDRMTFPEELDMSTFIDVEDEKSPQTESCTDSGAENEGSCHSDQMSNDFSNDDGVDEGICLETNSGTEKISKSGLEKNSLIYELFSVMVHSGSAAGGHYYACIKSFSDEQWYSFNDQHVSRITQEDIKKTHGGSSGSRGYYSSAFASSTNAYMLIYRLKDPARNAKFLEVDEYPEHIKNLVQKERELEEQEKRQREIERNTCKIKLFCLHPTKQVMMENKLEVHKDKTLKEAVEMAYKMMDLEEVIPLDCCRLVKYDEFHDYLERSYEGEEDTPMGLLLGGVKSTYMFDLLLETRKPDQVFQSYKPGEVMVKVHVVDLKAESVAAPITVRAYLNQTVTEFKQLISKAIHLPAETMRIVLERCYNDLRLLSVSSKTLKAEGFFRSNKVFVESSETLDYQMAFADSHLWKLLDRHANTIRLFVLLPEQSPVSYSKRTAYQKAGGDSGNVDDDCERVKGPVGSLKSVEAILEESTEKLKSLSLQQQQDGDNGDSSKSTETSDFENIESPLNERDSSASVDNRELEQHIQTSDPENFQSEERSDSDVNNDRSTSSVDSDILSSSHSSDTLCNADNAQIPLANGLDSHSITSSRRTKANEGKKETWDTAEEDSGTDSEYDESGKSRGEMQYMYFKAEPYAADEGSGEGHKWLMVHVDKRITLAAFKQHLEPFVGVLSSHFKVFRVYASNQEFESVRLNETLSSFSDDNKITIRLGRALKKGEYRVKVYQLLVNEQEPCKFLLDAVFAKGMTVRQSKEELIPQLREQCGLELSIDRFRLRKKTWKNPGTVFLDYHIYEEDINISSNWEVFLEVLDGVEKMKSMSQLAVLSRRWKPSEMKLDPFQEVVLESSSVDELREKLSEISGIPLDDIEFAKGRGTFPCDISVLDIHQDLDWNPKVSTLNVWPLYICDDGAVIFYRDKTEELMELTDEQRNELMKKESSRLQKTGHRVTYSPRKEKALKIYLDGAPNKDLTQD
Outline: as §1

USP48 = molecular target: T3, USP48 (UniProt Q86UV5)
T3 sequence (whole entry): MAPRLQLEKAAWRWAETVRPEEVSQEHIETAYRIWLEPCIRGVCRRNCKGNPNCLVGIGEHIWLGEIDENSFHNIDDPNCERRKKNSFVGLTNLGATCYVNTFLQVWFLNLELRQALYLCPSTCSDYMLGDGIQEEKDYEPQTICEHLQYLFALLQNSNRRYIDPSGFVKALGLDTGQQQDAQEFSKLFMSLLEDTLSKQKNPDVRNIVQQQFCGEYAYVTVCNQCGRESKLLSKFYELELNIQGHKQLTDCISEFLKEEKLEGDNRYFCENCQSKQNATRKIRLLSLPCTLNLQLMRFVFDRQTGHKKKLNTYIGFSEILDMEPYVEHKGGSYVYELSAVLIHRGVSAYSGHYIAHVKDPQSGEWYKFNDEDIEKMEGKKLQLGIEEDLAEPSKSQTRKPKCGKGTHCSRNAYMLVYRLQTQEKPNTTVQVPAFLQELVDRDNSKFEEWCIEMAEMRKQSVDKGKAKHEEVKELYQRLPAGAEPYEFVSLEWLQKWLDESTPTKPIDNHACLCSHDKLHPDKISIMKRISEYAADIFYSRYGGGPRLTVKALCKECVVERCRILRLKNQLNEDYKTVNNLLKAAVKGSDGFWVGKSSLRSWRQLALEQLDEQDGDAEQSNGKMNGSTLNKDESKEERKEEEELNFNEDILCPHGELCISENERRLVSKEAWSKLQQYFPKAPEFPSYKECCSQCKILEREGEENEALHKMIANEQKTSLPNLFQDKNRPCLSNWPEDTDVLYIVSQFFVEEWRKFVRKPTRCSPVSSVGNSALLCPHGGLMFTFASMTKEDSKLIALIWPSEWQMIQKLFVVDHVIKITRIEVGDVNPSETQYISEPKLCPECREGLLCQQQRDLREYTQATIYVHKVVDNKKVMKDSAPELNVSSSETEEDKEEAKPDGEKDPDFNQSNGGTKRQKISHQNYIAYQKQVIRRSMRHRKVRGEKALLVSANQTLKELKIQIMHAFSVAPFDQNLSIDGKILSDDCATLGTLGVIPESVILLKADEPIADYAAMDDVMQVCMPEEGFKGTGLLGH
Outline: as §1

USP5 = molecular target: T4, USP5 (UniProt P45974)
T4 sequence (whole entry): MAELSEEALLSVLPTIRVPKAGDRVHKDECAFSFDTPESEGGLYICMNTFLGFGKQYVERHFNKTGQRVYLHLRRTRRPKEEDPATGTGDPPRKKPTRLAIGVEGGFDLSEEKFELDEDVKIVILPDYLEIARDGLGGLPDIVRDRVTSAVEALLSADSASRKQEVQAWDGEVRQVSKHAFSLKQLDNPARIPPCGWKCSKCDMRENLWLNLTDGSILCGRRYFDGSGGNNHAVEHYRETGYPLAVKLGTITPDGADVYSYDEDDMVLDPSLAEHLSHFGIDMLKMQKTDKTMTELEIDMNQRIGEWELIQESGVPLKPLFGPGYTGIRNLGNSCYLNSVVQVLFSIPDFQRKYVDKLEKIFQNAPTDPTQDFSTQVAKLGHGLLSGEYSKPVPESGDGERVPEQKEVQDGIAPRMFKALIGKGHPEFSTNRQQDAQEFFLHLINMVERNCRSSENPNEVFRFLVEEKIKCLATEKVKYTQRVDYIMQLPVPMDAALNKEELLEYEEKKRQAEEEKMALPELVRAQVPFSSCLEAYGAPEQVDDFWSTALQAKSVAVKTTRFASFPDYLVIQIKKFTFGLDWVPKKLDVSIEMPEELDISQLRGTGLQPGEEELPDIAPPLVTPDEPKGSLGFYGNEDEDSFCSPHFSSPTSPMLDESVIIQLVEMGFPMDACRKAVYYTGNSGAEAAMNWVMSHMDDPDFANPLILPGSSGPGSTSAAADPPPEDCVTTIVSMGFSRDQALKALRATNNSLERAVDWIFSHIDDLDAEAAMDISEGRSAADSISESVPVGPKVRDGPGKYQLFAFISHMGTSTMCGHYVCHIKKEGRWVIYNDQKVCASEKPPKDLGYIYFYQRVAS
Outline: as §1

USP54 = USP54 (UniProt Q70EL1)
Sequence of USP54 (Q70EL1 whole entry): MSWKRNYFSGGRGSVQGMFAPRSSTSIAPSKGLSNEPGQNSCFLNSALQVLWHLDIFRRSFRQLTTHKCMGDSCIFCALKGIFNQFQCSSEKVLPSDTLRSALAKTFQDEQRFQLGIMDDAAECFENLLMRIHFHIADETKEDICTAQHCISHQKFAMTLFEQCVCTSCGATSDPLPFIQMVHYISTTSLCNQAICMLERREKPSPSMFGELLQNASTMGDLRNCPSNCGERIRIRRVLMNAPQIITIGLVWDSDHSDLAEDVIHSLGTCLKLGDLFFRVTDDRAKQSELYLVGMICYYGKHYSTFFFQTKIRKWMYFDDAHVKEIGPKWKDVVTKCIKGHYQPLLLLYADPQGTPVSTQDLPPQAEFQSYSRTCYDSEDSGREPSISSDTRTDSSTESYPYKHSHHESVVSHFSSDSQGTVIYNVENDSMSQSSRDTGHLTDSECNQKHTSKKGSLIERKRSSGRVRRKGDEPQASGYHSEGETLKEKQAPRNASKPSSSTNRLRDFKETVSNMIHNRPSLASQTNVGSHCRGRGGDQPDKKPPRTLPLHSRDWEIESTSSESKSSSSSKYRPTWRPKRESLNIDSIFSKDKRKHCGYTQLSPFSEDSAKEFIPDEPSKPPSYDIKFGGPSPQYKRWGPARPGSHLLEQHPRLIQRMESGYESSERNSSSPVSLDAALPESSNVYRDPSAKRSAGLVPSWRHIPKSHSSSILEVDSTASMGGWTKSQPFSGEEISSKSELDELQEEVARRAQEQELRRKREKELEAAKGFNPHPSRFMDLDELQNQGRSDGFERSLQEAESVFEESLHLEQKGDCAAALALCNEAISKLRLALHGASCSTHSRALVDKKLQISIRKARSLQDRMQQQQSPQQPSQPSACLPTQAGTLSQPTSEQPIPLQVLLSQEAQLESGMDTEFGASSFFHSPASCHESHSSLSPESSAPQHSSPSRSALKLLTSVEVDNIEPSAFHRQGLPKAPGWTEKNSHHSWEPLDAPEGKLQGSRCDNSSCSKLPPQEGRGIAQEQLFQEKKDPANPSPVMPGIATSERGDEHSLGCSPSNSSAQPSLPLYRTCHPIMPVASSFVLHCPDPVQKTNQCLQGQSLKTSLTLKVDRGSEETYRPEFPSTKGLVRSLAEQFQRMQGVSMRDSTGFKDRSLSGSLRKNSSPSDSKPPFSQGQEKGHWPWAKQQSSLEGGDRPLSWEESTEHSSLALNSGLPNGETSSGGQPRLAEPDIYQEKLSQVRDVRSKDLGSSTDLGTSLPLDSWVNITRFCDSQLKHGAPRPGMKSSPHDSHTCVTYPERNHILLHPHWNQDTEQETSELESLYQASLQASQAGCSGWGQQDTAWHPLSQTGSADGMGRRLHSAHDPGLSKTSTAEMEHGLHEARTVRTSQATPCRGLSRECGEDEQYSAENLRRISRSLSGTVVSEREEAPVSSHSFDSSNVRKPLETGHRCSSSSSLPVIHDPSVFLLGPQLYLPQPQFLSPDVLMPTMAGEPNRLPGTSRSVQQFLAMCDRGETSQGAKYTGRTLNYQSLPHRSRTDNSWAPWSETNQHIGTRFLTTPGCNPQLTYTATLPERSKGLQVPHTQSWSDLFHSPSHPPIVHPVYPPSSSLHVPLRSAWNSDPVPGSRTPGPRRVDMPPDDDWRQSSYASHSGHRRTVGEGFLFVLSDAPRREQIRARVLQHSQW
Outline: as §1

USP7 = USP7 (UniProt Q93009)
Sequence of USP7 (Q93009 whole entry, looked up): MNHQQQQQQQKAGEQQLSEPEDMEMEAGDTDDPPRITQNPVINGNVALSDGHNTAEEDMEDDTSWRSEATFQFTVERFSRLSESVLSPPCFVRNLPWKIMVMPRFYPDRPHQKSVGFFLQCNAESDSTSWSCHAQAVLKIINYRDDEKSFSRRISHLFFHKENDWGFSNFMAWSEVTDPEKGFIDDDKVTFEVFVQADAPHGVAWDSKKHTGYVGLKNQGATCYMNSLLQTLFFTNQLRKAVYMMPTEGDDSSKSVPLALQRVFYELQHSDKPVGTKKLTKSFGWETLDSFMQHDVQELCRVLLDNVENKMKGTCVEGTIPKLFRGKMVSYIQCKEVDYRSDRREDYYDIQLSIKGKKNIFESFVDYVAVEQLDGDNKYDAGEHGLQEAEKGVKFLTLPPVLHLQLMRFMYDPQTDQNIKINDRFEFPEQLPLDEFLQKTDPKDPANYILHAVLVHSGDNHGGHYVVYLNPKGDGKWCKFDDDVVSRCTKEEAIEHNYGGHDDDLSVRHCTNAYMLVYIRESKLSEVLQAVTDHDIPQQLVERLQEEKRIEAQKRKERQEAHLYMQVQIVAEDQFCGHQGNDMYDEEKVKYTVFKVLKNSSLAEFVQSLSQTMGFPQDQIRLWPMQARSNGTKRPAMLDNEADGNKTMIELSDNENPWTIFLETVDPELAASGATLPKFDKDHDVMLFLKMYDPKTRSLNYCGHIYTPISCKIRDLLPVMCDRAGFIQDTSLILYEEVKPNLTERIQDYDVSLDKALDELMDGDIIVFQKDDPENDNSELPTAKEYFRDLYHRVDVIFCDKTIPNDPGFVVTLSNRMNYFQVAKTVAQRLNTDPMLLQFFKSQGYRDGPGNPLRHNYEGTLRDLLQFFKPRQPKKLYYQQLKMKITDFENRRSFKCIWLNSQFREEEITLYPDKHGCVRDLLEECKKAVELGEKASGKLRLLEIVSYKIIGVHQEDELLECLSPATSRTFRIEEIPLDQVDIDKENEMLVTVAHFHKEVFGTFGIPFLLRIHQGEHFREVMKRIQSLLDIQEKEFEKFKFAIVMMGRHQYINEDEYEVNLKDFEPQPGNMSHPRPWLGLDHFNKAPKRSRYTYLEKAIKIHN
Outline: as §1

USP8 = molecular target: T5, USP8 (UniProt P40818)
T5 sequence (whole entry): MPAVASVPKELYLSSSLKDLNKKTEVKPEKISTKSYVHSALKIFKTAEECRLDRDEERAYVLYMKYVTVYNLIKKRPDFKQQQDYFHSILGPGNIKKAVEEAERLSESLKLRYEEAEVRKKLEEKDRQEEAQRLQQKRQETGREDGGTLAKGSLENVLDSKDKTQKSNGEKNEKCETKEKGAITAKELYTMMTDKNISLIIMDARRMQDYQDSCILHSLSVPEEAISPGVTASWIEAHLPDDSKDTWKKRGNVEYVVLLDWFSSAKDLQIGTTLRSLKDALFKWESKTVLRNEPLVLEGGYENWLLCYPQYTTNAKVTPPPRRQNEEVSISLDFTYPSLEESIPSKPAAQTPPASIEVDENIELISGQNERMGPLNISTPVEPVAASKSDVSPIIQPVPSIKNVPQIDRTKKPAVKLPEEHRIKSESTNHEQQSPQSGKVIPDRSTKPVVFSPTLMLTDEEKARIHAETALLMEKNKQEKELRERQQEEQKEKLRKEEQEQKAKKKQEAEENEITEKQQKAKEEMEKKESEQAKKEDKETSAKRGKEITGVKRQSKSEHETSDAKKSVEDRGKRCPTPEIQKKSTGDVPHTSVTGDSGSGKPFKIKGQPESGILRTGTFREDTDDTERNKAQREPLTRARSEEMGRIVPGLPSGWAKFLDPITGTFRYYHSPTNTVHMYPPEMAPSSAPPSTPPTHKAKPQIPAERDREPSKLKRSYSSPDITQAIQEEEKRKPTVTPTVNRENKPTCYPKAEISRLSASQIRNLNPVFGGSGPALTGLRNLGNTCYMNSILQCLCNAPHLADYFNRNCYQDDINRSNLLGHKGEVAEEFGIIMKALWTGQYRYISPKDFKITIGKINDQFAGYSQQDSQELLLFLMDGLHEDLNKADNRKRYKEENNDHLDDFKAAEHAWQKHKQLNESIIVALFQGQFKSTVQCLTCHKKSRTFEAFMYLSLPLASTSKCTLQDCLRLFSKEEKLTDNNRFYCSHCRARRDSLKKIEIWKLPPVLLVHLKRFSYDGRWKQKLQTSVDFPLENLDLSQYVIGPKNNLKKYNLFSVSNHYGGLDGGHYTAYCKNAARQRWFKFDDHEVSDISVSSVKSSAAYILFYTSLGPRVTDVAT
Outline: as §1

Measured: log2 ratio of Biotin-Ahx-Ub-VS probe labelling

O=C(CCl)NCc1ccc(Cl)cc1
inactive: USP42 0.175 | USP46 -0.0156 | USP47 -0.0592 | USP48 0.107 | USP5 -0.0207 | USP54 -0.625 | USP7 -0.206 | USP8 0.105
